# Bioassay records: PubChem, National Center for Advancing Translational Sciences (NCATS)
# Shown are actives, neighbours in structure and some others; about 2.4% of the full set was active somewhere.
# D2 PAM-1: positive allosteric modulators of human D2 dopamine receptor; P14416; HEK293 T-REx D2, calcium flux, EC20 dopamine potentiation; potentiation, % at 10 µM; hit rate 0.34% among 340,000;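 active means potentiation over 3 SD above the plate norm, cut at about 30% in these data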; further: 0% is about no effect
# Target sequence (P14416 whole entry, looked up): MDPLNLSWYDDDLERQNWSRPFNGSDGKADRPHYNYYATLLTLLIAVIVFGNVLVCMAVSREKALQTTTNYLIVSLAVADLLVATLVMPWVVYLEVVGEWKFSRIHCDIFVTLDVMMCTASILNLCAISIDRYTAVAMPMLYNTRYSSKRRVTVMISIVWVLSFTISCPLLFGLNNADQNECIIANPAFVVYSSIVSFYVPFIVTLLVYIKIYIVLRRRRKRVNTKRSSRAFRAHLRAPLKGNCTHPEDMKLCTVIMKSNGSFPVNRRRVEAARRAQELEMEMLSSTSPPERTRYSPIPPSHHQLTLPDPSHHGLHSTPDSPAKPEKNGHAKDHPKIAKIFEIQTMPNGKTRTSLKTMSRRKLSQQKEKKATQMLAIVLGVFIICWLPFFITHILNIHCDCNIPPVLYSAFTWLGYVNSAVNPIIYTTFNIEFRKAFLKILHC
#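 Primary screen. Calcium kinetics in induced HEK293 T-REx D2 cells: compound pre-addition 180 s, EC20 dopamine, 180 s more.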
# D2 PAM-2: positive allosteric modulators of human D2 dopamine receptor; potentiation, % (no concentration beside the values); DiscoveRx D2 beta-arrestin cells, luminescence, 90 min; 100% = 57 uM dopamine signal; hit rate 0.23% among 360,000; P14416; AID 624464; in the data active means potentiation above about 50%
#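 D2 cells co-treated with compound plus 50 nM dopamine (EC20) for 90 min at 37 deg C to detect potentiation. Beta-arrestin recruitment was read as enzyme-fragment luminescence after 1 h at ambient temperature. Full response was set by 57 uM dopamine.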
# D2 ag-1: activates the human D2 dopamine receptor; P14416; DiscoveRx PathHunter D2 beta-arrestin, luminescence, 90 min; 100% = 57 uM dopamine signal; activation, % (concentration not given with the values); hit rate 0.084% among 360,000; AID 624465; in the data active means activation above about 40%
#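 Agonist mode: compounds alone added to overnight-plated D2 PathHunter cells for 90 min at 37 C, with 57 uM final dopamine (EC100) defining full response. Beta-arrestin recruitment detected by chemiluminescent reagent, read after 1 h at ambient temperature.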
# D2 ag-2: activates the human D2 dopamine receptor; P14416; HEK293 T-REx D2 cells, calcium flux agonist mode; activation, % at 2 µM; hit rate 0.53% among 340,000; AID 485358;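 active means activation over 3 SD above normal in the single-dose calcium agonist read, cut at about 30% in these data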; further: 0% is about no effect
#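 Calcium-flux readout, 1 cycle/sec over 180 s following compound pin transfer, in inducible HEK293 Trex D2 cells (force-coupled); dopamine controls included. Positive calcium responses during this window marked compounds as potential agonists.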
# D2 antagonist: D2 dopamine receptor (human) antagonism | P14416 | HEK293 TREx D2 cells, calcium flux, dopamine EC80 | inhibition, % at 10 µM | hit rate 2% among 340,000 | AID 485344; in the data active means inhibition above about 30%; inactive means below that, where a call was filed; further: 0% is about no effect
#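 Compounds are added to dye-loaded, induced HEK293 T-REx cells coupled to calcium release via D2; after a 3 min kinetic read an EC80 dopamine stimulus is given and fluorescence is recorded for 3 more min.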
# * hit, by the source's call; ? = inconclusive; · = no result shown.
SMILES,D2 PAM-1,D2 PAM-2,D2 ag-1,D2 ag-2,D2 antagonist
CC(C(=O)NCc1ccccc1Cl)n1ccc2cc(S(=O)(=O)N3CCCCC3)ccc21 (stereo unspecified),4,·,·,1,·
CCOC(=O)c1cc(-c2ccccc2)nn1Cc1ccccc1,19,·,·,1,·
CCNc1nc(NC(C)(C)C)nc(N(C#N)CC)n1,31*,-8,-1,1,-26
CC(CCc1ccccc1)NCC(O)COc1ccccc1 (stereo unspecified),-30,-9,5,35*,55*
COc1ccc(N2CCN(S(=O)(=O)CCNC(=O)Cc3ccc(OC)c(OC)c3)CC2)cc1,2,·,·,1,·
Cc1ccc(S(=O)(=O)N2CCOCC2)cc1NC(=O)CNCc1ccccc1Cl,9,14,8,39*,0
CCOc1cccc(C2c3c(oc4ccccc4c3=O)C(=O)N2c2nc(C)c(C(=O)OC)s2)c1 (stereo unspecified),1,·,·,1,·
Cc1cc(C(=O)N2CCN(c3ccc(F)cc3)CC2)c2c(C)nn(-c3cccc(Cl)c3C)c2n1,-3,·,·,-2,·
NC(=O)c1cc(-c2ccccc2)sc1NC(=O)CN1CCCCC1,1,-5,2,1,-11
COc1ccc(-c2cc3nc(C)c(CCC(=O)N4CCN(c5ccccc5)CC4)c(C)n3n2)c(OC)c1,-1,·,·,0,·
CCO[C@H]1OC(C(=O)N2CCCCCCC2)=C[C@@H](c2csc3ccccc23)[C@@H]1CCCO,-3,-13,-2,0,5
Cc1cc(NC(=O)CSc2nc3cc(Cl)ccc3c(=O)n2CC(C)C)no1,-4,·,·,1,-8
N#Cc1nc(/C=C/c2ccc(F)cc2)oc1N1CCCCCC1,12,·,·,-1,·
O=C(NCc1ccccc1)C1CCN(S(=O)(=O)c2ccc(N3CCCC3=O)cc2)CC1,-2,10,-2,-2,-14
C/C(=N\NC(=O)CSCc1ccc([N+](=O)[O-])cc1)c1ccccc1O,-27,-42,-4,0,77*
CC(=O)c1ccc2noc(-c3ccccc3)c2c1,22,?,?,1,-6
CC(C)NS(=O)(=O)c1ccc(OCC(=O)N2CCCC2)cc1,-8,-17,0,·,·
CCOc1cc(C2C(C(=O)OC)=C(C)N=C3SC(C)C(=O)N32)ccc1OC(C)=O (stereo unspecified),4,-14,-3,0,-1
CCN1c2ccccc2-c2nc(SCC(=O)NCc3ccc(C)cc3)ncc2S1(=O)=O,0,·,·,·,·
Cc1cccc(NC(=S)N(CCCN2CCOCC2)C(C)c2cc3ccccc3o2)c1 (stereo unspecified),-10,-17,-7,0,35*
O=C(NCCc1ccccc1)C1CCN(S(=O)(=O)c2cccs2)CC1,-14,-3,-2,0,-5
CC1CCCCN1C(=O)c1cccc(NC(=O)c2ccccc2)c1 (stereo unspecified),-2,-9,-4,-1,37*
O=C(NC1CC2CCCC(C1)N2Cc1cccs1)N1CCOCC1 (stereo unspecified),·,-39,-2,·,·
CC(=O)c1ccc(NC(=O)c2cn(-c3ccccc3)nc2-c2ccncc2)cc1,35*,-24,-3,0,-3
C=CCN(CC=C)S(=O)(=O)c1ccc(F)cc1,-13,11,-1,1,31*
SMILES,D2 PAM-1,D2 PAM-2,D2 ag-1,D2 ag-2,D2 antagonist
O=C(Cc1ccccc1)NC(NCCc1ccccc1)C(Cl)(Cl)Cl (stereo unspecified),-8,-5,-5,0,8
COc1ccc(CN2CCC2(C)C(=O)NCCc2c[nH]c3ccccc23)c2ccccc12 (stereo unspecified),·,1,-4,·,·
CS(=O)(=O)N1CCN(c2ccccc2NC(=O)c2cccnc2Cl)CC1,-1,-5,-4,0,33*
CS(=O)(=O)N1CCC(C(=O)Nc2cc(C(F)(F)F)ccc2Cl)CC1,-12,-14,-2,0,-7
Clc1ccc(/C=N/Nc2nnc(-c3ncc[nH]3)c3ccccc23)cc1,-18,-17,-4,0,70*
CN(C)CC/C=C1\c2ccccc2COc2ccccc21,-25,-34,-5,1,51*
O=C(O)C1CCCCC1C(=O)Nc1ccccn1 (stereo unspecified),-8,2,-3,1,41*
O=[N+]([O-])c1ccc(OCCCCN2CCc3ccccc3C2)cc1,-31,-22,5,-1,62*
Cc1nn(C)c(C)c1CCNC(=O)Nc1cccc(Cl)c1C,1,·,·,7,·
COc1ccc(NC(=O)Cc2c(C(=O)O)n(C)c3ccccc23)cc1OC,32*,-1,-5,0,2
CCOCCc1nn2c(=O)cc(COC(=O)c3ccc(NC(=O)c4cccs4)cc3)nc2s1,8,·,·,·,·
COc1ccc(CC2CC(=O)N(c3ccc(C)cc3)C2=O)cc1 (stereo unspecified),0,-2,7,0,-7
O=C(CSc1ncc(-c2ccc(F)cc2)n1Cc1ccco1)Nc1ccc2c(c1)OCO2,-16,-24,-3,1,37*
Nc1c(-c2ccccc2)cnn1-c1cccc(Cl)c1,6,-2,6,1,-5
Cn1c(=O)c2c(ncn2CCOc2ccc(F)cc2)n(C)c1=O,-5,-6,-2,0,30
O=C(OCC12CC3CC(CC(C3)C1)C2)c1ccc(NCc2cc(O)ccc2O)cc1,·,55*,?,·,·
CCOC(=O)C1=C(C)N=C2SC(C)C(=O)N2C1c1ccc(OC(C)=O)c(OC)c1 (stereo unspecified),38*,-3,-2,0,11
Cc1ccc(C(=O)c2coc3c2C(=O)C(=O)c2ccccc2-3)cc1,7,64*,?,-1,-3
COc1c2c(cc3c1C(CC(O)Cc1ccccc1)N(C)CC3)OCO2 (stereo unspecified),-26,-10,-1,2,57*
COc1cccc(CNC(=O)N2CCC(CN3CCC(C)CC3)CC2)c1,10,·,·,0,·
O=C(NCc1ccccc1)C(=O)Nc1nc(C23CC4CC(CC(C4)C2)C3)cs1,2,-23,-4,0,32*
COc1cccc(C(=O)NCCCNC(=O)c2cccnc2)c1,-25,-1,-4,-1,39*
Cc1ccc(C(=O)O/N=C(\N)c2ccc(Br)cc2)cc1,-22,28,?,1,34*
O=C(Nc1ccc(S(=O)(=O)N2CCc3ccccc3C2)cc1)C1CCCO1 (stereo unspecified),-15,-11,-2,0,11
COc1ccc(C(=O)NNC(=O)CSc2nnc(-c3cccnc3)o2)cc1,42*,2,0,0,3
CCN(CC)c1ccc(/C=C2\C(=N)N3N=C(CC(=O)N4CCOCC4)SC3=NC2=O)cc1,-5,-2,-1,33*,8
CC(NC(=O)c1cccc(S(=O)(=O)N(C)C)c1)C1CC2CCC1C2 (stereo unspecified),3,-8,-2,-2,-13
Cc1sc(NC(=O)C2CC(=O)N(Cc3ccco3)C2)nc1-c1ccccc1 (stereo unspecified),·,0,1,·,·
COc1cccc(OC)c1OCCNCC1COc2ccccc2O1 (stereo unspecified),·,-23,1,·,·
